Source: PubChem BioAssay
RORg inh – qHTS for inhibitors of ROR gamma transcriptional activity; Nuclear receptor ROR-gamma (Mus musculus), P51450; Drosophila S2 Gal4-RORgamma UAS-luciferase reporter, 20 h; actives 5.4% (n = 310,000); Potency, µM (top dose mostly 53.6 µM), actives largely listed as inhibitors; AID 2551, 2010; note: nearly all actives have a fitted effect of over 60% in size
Target sequence (P51450 whole entry, looked up, the tested form may be a part): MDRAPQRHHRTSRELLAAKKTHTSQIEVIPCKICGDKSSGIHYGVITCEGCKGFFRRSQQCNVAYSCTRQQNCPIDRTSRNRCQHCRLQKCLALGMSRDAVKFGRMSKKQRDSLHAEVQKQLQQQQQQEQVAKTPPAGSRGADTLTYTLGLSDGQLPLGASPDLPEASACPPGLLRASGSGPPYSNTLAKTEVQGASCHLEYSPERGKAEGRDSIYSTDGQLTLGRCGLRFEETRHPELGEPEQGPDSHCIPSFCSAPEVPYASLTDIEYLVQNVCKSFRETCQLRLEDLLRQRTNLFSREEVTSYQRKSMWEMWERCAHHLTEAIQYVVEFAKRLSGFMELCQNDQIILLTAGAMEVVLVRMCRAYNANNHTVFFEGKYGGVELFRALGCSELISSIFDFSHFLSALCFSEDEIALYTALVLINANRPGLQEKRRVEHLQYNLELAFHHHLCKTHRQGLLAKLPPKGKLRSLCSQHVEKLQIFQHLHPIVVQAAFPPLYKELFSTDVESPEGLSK
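ROR gamma transcriptional activity was tracked as Gal4-UAS luciferase output in stably transfected Drosophila Schneider cells, with compound added 1 hr before 700 uM copper sulfate induction and a 20 hr ambient-temperature incubation.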
TRPV1 PAM – HTS Assay for Compounds that Act as Potentiators of the Vanilloid Receptor 1 | Transient receptor potential cation channel subfamily V member 1 (Homo sapiens), Q8NER1 | TRPV1-expressing cells, Fluo-8 calcium influx, capsaicin EC20 potentiation | potentiation, % at 8.33 µM | actives 0.02% (n = 320,000); in the data active = potentiation above about 80%; inconclusive = between about 30% and that limit
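Cells expressing TRPV1 were dye-loaded with Fluo-8 and read kinetically: 10 s baseline, 3 min after compound (agonist portion), then 2 min after EC20 capsaicin (allosteric enhancer portion). Calcium-bound dye fluorescence at 480/520 nm.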
Gal4-VP16 FLuc – VP16 counterscreen qHTS for inhibitors of ROR gamma transcriptional activity; actives 3.5% (n = 310,000); Potency, µM (series often up to 53.6 µM), most hits filed as inhibitors; Drosophila S2 Gal4-VP16 UAS-luciferase, luminescence, 20 h;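 note: Gal4-VP16 expression switched on by copper sulfate through the metallothionein promoter; nearly all actives have a fitted effect of over 50% in size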
TRPV1 agonist – HTS Assay for Compounds that Act as Agonists of the Vanilloid Receptor 1; Transient receptor potential cation channel subfamily V member 1 (Homo sapiens), Q8NER1; TRPV1-expressing cells, Fluo-8 calcium influx, agonist mode; activation, % at 8.33 µM; actives 0.19% (n = 320,000); in the data active = activation above about 80%; inconclusive = between about 30% and that limit
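Cells expressing TRPV1 were dye-loaded with Fluo-8 and read kinetically: 10 s baseline, 3 min after compound (agonist portion), then 2 min after EC20 capsaicin (allosteric enhancer portion). Calcium-bound dye fluorescence at 480/520 nm.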
uPA surface inh – qHTS for Inhibitors of Cell Surface uPA Generation. actives 0.31% (n = 330,000). Potency, µM (highest dose often 38.3 µM), usual class: inhibitors. cell surface uPA generation assay, qHTS; active = well fitted inhibition curve with a large enough effect; inconclusive = small, poorly fitted or top-dose-only effect; inactive = no such curve, though single readings can be large or run the other way; tested in mouse RAW 264.7 cells; note: nearly all actives have a fitted effect of over 55% in size
Hits are given with their value; 0 = inactive; ? = inconclusive; - = no result shown; [ ] = another dose, or the depositor's remark. The list is not random: actives were taken first. Their share in the collection is about 5.8%. Unless noted, calls come from the whole dose curve; as a rule, active = well fitted curve in the direction sought with a large enough effect; inconclusive = small, poorly fitted or top-dose-only effect, or another doubt; inactive = no such curve, though single readings can be large; an effect the other way counts as inactive or inconclusive.

SMILES	RORg inh	TRPV1 PAM	Gal4-VP16 FLuc	TRPV1 agonist	uPA surface inh
COc1ccc(NC(=O)C(=O)Nc2cccc3cccnc23)c(OC)c1	1.4µM	0	2.5µM	0	0
O=C(N/N=C/c1ccc2c(c1)OCO2)c1sc2cc(Cl)ccc2c1Cl	0[10 µM]	0	0	0	0
COc1cccc(CN(CC(=O)NC2CCCC2)C(=O)Cn2nnc(-c3cccs3)n2)c1	0	0	0[0.365 µM]	0	0
CCOC(=O)c1c(NC(=S)NCCc2ccccc2)sc2c1CC(C(C)C)OC2 (configuration not stated)	2.5µM	0	1.3µM	0	0
O=C(Oc1coc(CSc2ncccn2)cc1=O)c1cccc([N+](=O)[O-])c1	0	0	0	0	0
O=C(OCn1ncc(Br)c(Br)c1=O)c1ccccc1Cl	6.3µM	0	5.6µM	0	0
COCCCNC(=S)NNC(=S)Nc1ccc(F)cc1F	7.1µM	0	0	0	-
Cc1nc2sccn2c1-c1csc(NCc2ccccc2)n1	?	0	1µM	0	0
O=[N+]([O-])c1ccccc1Sc1nccn1Cc1ccccc1	0	?	0	0	0
CN(c1ccccc1)S(=O)(=O)c1ccc(C(=O)Nc2nnc(C3CC3)o2)cc1	0.32µM	0	1µM	0	0
CN(C)CCCNC(=O)C1(O)c2cc(Br)ccc2NC(=O)N1c1c(F)cccc1F (configuration not stated)	0	0	0	0	0
Cc1nnnn1/C(=C\c1ccccc1)C(=O)OCC(=O)NC(C)(C)C	13µM	0	20µM	0	0
C[C@H]1C2=C3C(CC[C@H]4C(OCc5ccc(F)cc5C(F)(F)F)OC[C@](C)([C@@H]34)N(C(=O)OC(C)(C)C)C2)C2COC(=O)OCC21 (some centres not stated)	0	-	0	-	-
CCCn1c(-c2ccc(F)cc2)nc2c(N3CCC(N(C)C)C3)nc(C)nc21 (configuration not stated)	0	-	0	-	-
Cc1noc(C)c1NC(=O)Nc1ccc2c(c1)C(=O)N([C@H](C)CO)C[C@H](C)[C@@H](CN(C)C(=O)Nc1ccc3c(c1)OCO3)O2	-	-	-	-	0
Nc1nc(-c2ccccc2)cs1	0	0	0	0	0
CCOC(=O)c1cnc(-n2nc(C)cc2C)nc1Nc1ccc(N(C)C)cc1	0.79µM	0	1.1µM	?	0
S=c1[nH]nc(Cn2nnc3ccccc32)n1-c1ccccc1	?	0	0	0	0
O=C(Cn1nc2ccccc2n1)N/N=C/c1cc([N+](=O)[O-])ccc1O	?	0	1.4µM	0	0
CC(C)n1nnnc1SCC(=O)N1N=C(c2cccs2)CC1c1cccs1 (configuration not stated)	-	0	-	0	0
Cc1cc(N2CCN(c3ccccc3)CC2)nc(-c2ccccc2O)n1	0	0	0	0	0
CN(C(=O)CSc1nnc(-c2c[nH]c3ccccc23)n1C1CC1)C1CCS(=O)(=O)C1 (configuration not stated)	-	0	-	0	0
COC(=O)N=Nc1c(O)[nH]c2ccc(Br)cc12	0	0	0	0	0
CC(=O)Nc1ccc(NC(=O)COC(=O)/C(=C/c2ccccc2)n2nnnc2C)cc1	16µM	0	?	0	0
C=CCn1c(=NC(=O)c2ccc(S(=O)(=O)N3CCc4ccccc4C3)cc2)sc2cc(S(N)(=O)=O)ccc21	0	0	0	0	0
SMILES	RORg inh	TRPV1 PAM	Gal4-VP16 FLuc	TRPV1 agonist	uPA surface inh
Cc1nc2nc(CNC(=O)OC(C)(C)C)nn2c(C)c1CCC(=O)Nc1ccc2c(c1)OCO2	0	0	0	0	0
CC(C)c1ccc(/C=N/n2c(COc3ccccc3)n[nH]c2=S)cc1	?	0	10µM	?	0
O=C(N/N=C1/CCSC1)c1cccc([N+](=O)[O-])c1	?	0	20µM	0	0
Brc1ccc(CSc2nccn2-c2ccccc2)cc1	14µM	-	0	-	0
CCCCn1c(SCC(N)=O)nc2ccc(N3CCOCC3)cc2c1=O	1.6µM	-	10µM	-	0
COC(=O)N1[C@H](C)C=C[C@]1(Cc1ccccc1)C(=O)NCc1ccc(N(C)C)cc1	0	-	0	-	-
CC(C)(C)c1cc(C(=O)NNC(=O)c2ccc(Cl)cc2)no1	0	0	0	82	0
CCC(=Nc1ccccc1)C1=C(O)CC(C)(C)CC1=O	0	105	0[10 µM]	0	-
COC(=O)c1ccccc1NC(=O)CSCC(=O)Nc1ccc(F)cc1	0	0	0	0	-
Cc1[nH]c2c(C)cccc2c1CCNC(=O)c1ccc2c(c1[N+](=O)[O-])C(=O)c1ccccc1C2=O	6.3µM	0	?	0	0
Cc1ccccc1NNC(N)=S	?	0	?	0	0
Cc1cc(S(=O)(=O)N2CCCC(C(=O)Nc3ccc(C(=O)O)cc3)C2)ccc1Cl (configuration not stated)	0	0	0	0	0
CCc1c(C(=O)NNC(=S)NC2CCCCC2)csc1C	1.1µM	0	?	?	0
Cc1ccsc1/C=N/n1c(COc2ccccc2)n[nH]c1=S	6.3µM	0	6.3µM	0	0
CC(=O)c1ccccc1NS(=O)(=O)c1cccc2nonc12	0	0	0	0	0
CCCC[C@@H]1C[C@H]1C(NC(=O)c1ccco1)c1ccccc1 (some centres not stated)	0	-	0	-	-
CCc1nnc(NC(=O)c2nc(S(=O)(=O)Cc3ccccc3)ncc2Cl)s1	11µM	?	8.9µM	0	0
CC(NC(=O)CN(C)Cc1nc2ccccc2c(=O)[nH]1)c1ccccc1 (configuration not stated)	0	0	0	0	0
CN(C(=O)c1ccccc1C(=O)OCC(=O)Nc1ccc(OC(F)F)cc1)c1ccccc1	-	0	-	0	?
CC(=O)Nc1ccc(S(=O)(=O)N(C)c2ccc(OCC(=O)OCC(=O)NCc3ccco3)cc2)cc1	0	0	0	0	0
Cc1cc(NC(=O)c2ccc3c(c2)OCO3)ccc1NC(=O)c1ccccc1	0	0	0	0	0
CC(C)NC(=O)/C(C#N)=C/c1ccc(N(C)C)o1	0	0	0	0	0
COc1ccc(NC(=O)c2cnc(SC)nc2C)c(OC)c1	0	0	0	0	0
Cn1c(=O)c2c(nc(Sc3ncccn3)n2Cc2ccc(Cl)cc2)n(C)c1=O	0	0	15.8µM	0	0
CC(=O)c1ccc(N2CCN(C(=O)CCCn3c(=S)[nH]c4cc5c(cc4c3=O)OCO5)CC2)cc1	11µM	0	?	0	-
SMILES	RORg inh	TRPV1 PAM	Gal4-VP16 FLuc	TRPV1 agonist	uPA surface inh
CCc1c(C)sc(NC(=S)N2CC(C)OC(C)C2)c1C(=O)OC (configuration not stated)	7.1µM	0	0	0	0
CCOC(=O)c1cnc2ccccc2c1Nc1ccc2c(c1)OCCO2	11µM	0	?	?	0
Cc1ccc2sc(-c3ccc(NC(=O)CCN4C(=O)c5ccccc5C4=O)cc3)nc2c1	1.12µM	0	?	0	-
C=C(CCC12O[C@H](C(=O)O)[C@@](O)(C(=O)O)[C@](C(=O)O)(O1)[C@H](OC(=O)/C=C/[C@@H](C)C[C@@H](C)CC)[C@H]2O)[C@@H](OC(C)=O)[C@H](C)Cc1ccccc1	0	-	0	-	-
CC(C)[C@H](NC(=O)C1CCN(S(=O)(=O)c2ccc(F)cc2)CC1)C(=O)N1CCCCCC1	0	0	0	0	0
Cc1ccc2nc(-c3ccc(NC(=O)COC(=O)c4ccco4)cc3)sc2c1	0.398µM	0	7.08µM	0	0
